A selection: hits, their analogues and other compounds. The true share with any hit is near 11%.
AmpC detergent = AmpC beta-lactamase inhibition with detergent present; P00811; AmpC hydrolysis of nitrocefin, absorbance 480 nm, 0.01% Triton; Potency, µM (highest dose often 114 µM), without a hit: at the top dose activity change, negative = inhibition, usual class: inhibitors; 370,000 tested, 0.041% active;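 also: 0% = no-compound wells and -100% = no-enzyme wells; nearly all actives have a fitted effect of over 25% in size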
Target sequence (P00811 whole entry, looked up): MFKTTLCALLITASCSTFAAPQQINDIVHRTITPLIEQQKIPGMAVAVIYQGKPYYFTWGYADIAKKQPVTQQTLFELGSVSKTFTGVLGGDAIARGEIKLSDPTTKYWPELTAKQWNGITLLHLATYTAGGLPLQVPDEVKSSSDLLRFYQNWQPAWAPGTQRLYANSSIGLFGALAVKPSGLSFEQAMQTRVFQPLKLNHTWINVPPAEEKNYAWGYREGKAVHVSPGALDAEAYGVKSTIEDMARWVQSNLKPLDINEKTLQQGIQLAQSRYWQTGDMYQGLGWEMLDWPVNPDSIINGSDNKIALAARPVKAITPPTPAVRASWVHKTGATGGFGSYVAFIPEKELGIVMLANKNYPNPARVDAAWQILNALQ
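AmpC (5.3 nM in the dispensed reagent) in 20 mM phosphate pH 7.0 with 0.01% (detergent screen) or 0.0001% Triton X-100 was preincubated with compounds for 15 min at room temperature. Nitrocefin was then added from an 800 uM solution, and hydrolysis was followed at 480 nm.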
HCV inhibitor = blocks hepatitis C virus. Huh7.5.1 HCVcc-Cre infection, luciferase reporter, 44 h. Potency, µM (top dose mostly 41.8 µM), for inactives: top-dose activity change, negative = inhibition, actives largely listed as inhibitors. 340,000 tested, 3.4% active
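Whole-lifecycle infectious HCVcc-Cre system; cells 1,000/well, compound then virus (~0.5 moi) added 4 h after plating, 44 h culture. Luciferase read 15 sec following 15 min substrate incubation, room temp.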
AmpC no deterg = blocks E. coli AmpC beta-lactamase in detergent-free assay; AmpC nitrocefin hydrolysis, absorbance 480 nm, 0.0001% Triton; P00811; 330,000 tested, 0.52% active; Potency, µM (titrated, usually from 57.1 µM), for the others: at the top dose activity change, negative = inhibition, most hits filed as inhibitors;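 also: plate controls were no compound for no effect and no enzyme for full effect; nearly all actives have a fitted effect of over 20% in size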
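20 mM phosphate pH 7.0 + 0.01% (detergent screen) or 0.0001% Triton X-100; 5.3 nM AmpC reagent; cpd preinc 15 min RT; nitrocefin (800 uM stock) to start; A480 q20 s × 4 min; Activity was normalised to no-enzyme and no-compound control wells.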
Pf growth 48h = P. falciparum growth inhibition at 48 hours (one generation) | P. falciparum luciferase growth in erythrocytes, 48 h | Potency, µM (doses to about 28.7 µM), for inactives: at the highest dose activity change, negative = inhibition, hits mostly inhibitors | 310,000 tested, 5.9% active | AID 504832
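Growth was read as firefly luciferase luminescence after a 48 h, 37 C, 5% CO2 exposure of compounds to reporter-bearing P. falciparum cultures (0.1% parasitemia, 2% hematocrit final) in Albumax-supplemented RPMI 1640.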
Pf growth 96h = inhibits malaria parasite growth, 96 h. Potency, µM (doses to about 28.7 µM), without a hit: at the top dose activity change, negative = inhibition, actives largely listed as inhibitors. P. falciparum luciferase reporter growth, 96 h. 320,000 tested, 6.9% active
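Infected RBCs, 2% Hct / 0.05% parasitemia final; luciferase-reporter P. falciparum; cpd 96 h, 37 C, 5% CO2; luciferase detection reagent; luminescence.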
AMA1 RON2 block = disrupts binding of P. falciparum AMA1 to RON2; AlphaScreen AMA1-biotinylated RON2 peptide binding; Potency, µM (top dose mostly 58.2 µM), for the others: top-dose activity change, negative = inhibition, actives largely listed as inhibitors; 360,000 tested, 0.2% active; AID 720542;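 also: 0% = vehicle wells and -100% = peptide control; nearly all actives have a fitted effect of over 45% in size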
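AMA1 (3D7) with his tag at 25 nM final met compounds first, then biotinylated RON2 peptide at 25 nM; detection used donor plus acceptor beads, 10 µg/mL apiece, read by AlphaScreen after 30 min at room temperature.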
* hit, by the source's call; i = inactive; ? = inconclusive; / = no result given; [ ] = another dose, or the depositor's remark. Calls follow the shape of the dose curve; as a rule, active = well fitted curve in the direction sought with a large enough effect; inconclusive = small, poorly fitted or top-dose-only effect, or another doubt; inactive = no such curve, though single readings can be large; an effect the other way counts as inactive or inconclusive. Unless noted, % is scaled to controls: 0 for no effect and ±100 for the full control effect; potency is read from the fitted curve at half-maximal effect.

SMILES	AmpC detergent	HCV inhibitor	AmpC no deterg	Pf growth 48h	Pf growth 96h	AMA1 RON2 block
COc1cc(CNCCSc2nnnn2C)ccc1OCc1ccc(C)cc1	-2.5%	/	/	/	/	/
COc1ccccc1-n1c(C)nnc1SCC(N)=O	2.7%	6.1%	-11.3%	10.9%	4.4%	4.0%
FC(F)(F)c1cccc(-c2noc(CN3CCOCC3)n2)c1	-1.0%	-1.5%	12.1%	11.6%	33.9%	-4.0%
CCN(CC)C(=O)c1sc2c(c1C)c(=O)n(CCc1ccccc1)c(=O)n2Cc1ccc(C)cc1	9.3%	/	/	/	/	/
Cc1ccc(S(=O)(=O)c2cnc(SCC(=O)Nc3ccccc3C(F)(F)F)[nH]c2=O)cc1C	19.0%	/	/	/	/	/
CCOc1ccc(-n2c(=O)c3c(C)c(C(=O)N(C)C)sc3n(Cc3cc(C)ccc3C)c2=O)cc1	-5.6%	/	/	/	/	/
CCN(Cc1ccccc1)C(=O)Cn1c(=O)oc2cc(S(=O)(=O)N3CCCCCC3)ccc21	15.9%	/	/	/	/	/
CCCn1cc(S(=O)(=O)CC(=O)Nc2ccc(OC)cc2OC)c2ccccc21	?	?	-11.7%	?	?	-2.0%
O=C(NC[C@H]1CCCO1)c1cccc2c1C(=O)c1ccc(-c3ccc(F)cc3OCc3ccccc3)cc1S2(=O)=O	/	10µM*	85.8%	/	/	-6.4%
CCC1Nc2ncnc(N3CCN(c4ccccc4)CC3)c2N(Cc2ccc(OC)cc2)C1=O (configuration not stated)	0.7%	2.82µM*	118.6%	11.7µM*	11.7µM*	-10.4%
COc1ccc(N=Nc2cnc(C)nc2-c2ccccc2)cc1	1.3%	-10.1%	?	?	?	?
CCOC(=O)c1cc(S(=O)(=O)N2CCN(c3cc(C)ccc3C)CC2)[nH]n1	20.6%	/	/	/	/	/
CC(=O)c1c(C)[nH]c(C(=O)OC(C)C(=O)Nc2cc(S(=O)(=O)N3CCCCC3)ccc2Cl)c1C (configuration not stated)	-10.4%	?	7.94µM*	-4.9%	-20.4%	4.2%
CCCN1C(=O)c2cc(C(=O)Nc3ccc(OC)c(OC)c3)ccc2C1Nc1ccc(OC)c(OC)c1 (configuration not stated)	0.7%	?	154.1%	?	0.7%	-21.0%
COc1ccccc1CNC(=O)c1ccc(N2CCCC2)c(NC(=O)NCc2ccccc2)c1	9.1%	/	/	/	/	/
N#Cc1sc2nc(-c3ccccc3)cc(-c3ccco3)c2c1N	1.6%	12.6µM*	?	?	6.4%	-27.8%
O=C(Nc1ccc(Cl)cc1)Nc1ccc(Cl)c(Cl)c1	8.5%	?	-19.4%	2.33µM*	2.69µM*	11.8%
O=C(O)C1CCCCN1S(=O)(=O)c1ccc(Cl)s1 (configuration not stated)	2.0%	2.6%	-12.1%	/	9.28µM*	-8.8%
O=C(CN1CCN(C(=O)c2cccc(S(=O)(=O)N3CCCC3)c2)CC1)Nc1ccc(F)cc1	3.2%	0.4%	75.9%	?	?	-13.2%
COc1ccc(C(CNC(=O)/C=C/c2c(Cl)nc3ccccn23)N(C)C)cc1 (configuration not stated)	-2.2%	?	-7.9%	-18.1%	?	13.8%
O=C(c1cc2nc(-c3ccc(F)cc3)cc(C(F)(F)F)n2n1)N1CCCCC1c1cccnc1 (configuration not stated)	?	7.94µM*	106.7%	3.7µM*	-50.8%	17.6%
CCN1/C(=C/C(C)=C/c2sc3ccccc3[n+]2CC)Sc2ccccc21	1.2%	1µM*	13.7%	?	?	28.2µM*
CCc1cccc(C)c1NC(=O)C(NS(=O)(=O)c1ccc2c(c1)CCC(=O)N2)c1ccccc1 (configuration not stated)	-8.1%	/	/	/	/	/
O=Nc1c(O)n(Cc2ccc(Cl)c(Cl)c2)c2ccccc12	-7.0%	?	2.51µM*	?	9.28µM*	-20.8%
O=C(Nc1cccc(NC(=O)c2cccs2)c1)c1ccc([N+](=O)[O-])o1	-0.6%	10µM*	-42.5%	11.7µM*	3.29µM*	6.2%
SMILES	AmpC detergent	HCV inhibitor	AmpC no deterg	Pf growth 48h	Pf growth 96h	AMA1 RON2 block
Cc1noc(C)c1COc1ccc(C(=O)OCC(=O)Nc2ccc3c(c2)OCO3)cc1	4.9%	-0.9%	-37.9%	2.1%	20.3%	-7.9%
CCCCC(=O)NC1(C(F)(F)F)C(=O)Nc2c1c(=O)[nH]c(=O)n2-c1ccc(F)cc1 (configuration not stated)	2.2%	/	/	/	/	/
Cc1cccc(C2CC(c3ccccc3)=NN2c2ccc(S(N)(=O)=O)cc2)c1 (configuration not stated)	/	/	/	/	/	88.2%
CCCCOc1ccccc1C1CC(=O)Nc2cc(C)c(C)cc21 (configuration not stated)	-3.6%	/	/	/	/	/
COc1ccc(C(=O)c2ccccc2O)c(O)c1	-14.8%	8.6%	-29.7%	4.15µM*	?	0.0%
CCC(=NCCc1ccccc1)c1c(O)n(C)c(=O)n(C)c1=O	5.1%	8.91µM*	30.2%	4.8%	25.3%	1.6%
CCOc1ccc(NC(=O)c2ccncc2)cc1	-9.6%	14.0%	-39.4%	45.7%	?	0.0%
COc1cccc(NC(=O)C2CCN(S(=O)(=O)c3ccc4[nH]c(=O)ccc4c3)CC2)c1	-14.4%	21.6%	-20.8%	?	9.28µM*	0.0%
CCc1ccccc1NC(=O)CSc1nncn2c1cc1oc(C)cc12	-4.2%	/	/	/	/	/
CCc1nn(CCCC(=O)NCc2cc(Br)ccc2OC)c(=O)c2cc3occc3n12	-14.0%	10µM*	21.4%	?	12.2%	-3.4%
Cc1cc(Cl)c(S(=O)(=O)N2CCSCC2)cc1OCC(=O)NC1CCCCC1	0.1%	6.31µM*	-3.0%	/	11.2%	1.0%
Cc1ccc(C(=O)NC2CCN(CCCC(=O)c3ccc(F)cc3)CC2)cc1	-5.3%	-18.3%	-8.3%	10.4µM*	?	5.2%
COc1cccc(/C=N/n2c(N)c(S(=O)(=O)c3cccs3)c3nc4ccccc4nc32)c1	5.8%	-17.2%	-15.5%	?	?	-7.8%
NC(=O)CC(NC(=O)c1ccccc1)c1ccc(N2CCN(c3ccc(F)cc3)CC2)c([N+](=O)[O-])c1 (configuration not stated)	-8.3%	11.2µM*	35.4%	38.8%	58.4%	-0.4%
O=C(O)C(Cc1ccccc1)N1C(=O)c2ccccc2C1=O (configuration not stated)	-17.1%	7.8%	-16.7%	/	14.7µM*	-11.6%
Oc1ccc(Nc2nc(-c3ccc(O)cc3)cs2)cc1	5.5%	10µM*	?	-50.3%	-22.7%	1.1%
C=CCn1c2[n+](c3ccccc3c1=O)CCCCC2	?	10.9%	-19.2%	-13.8%	45.1%	-1.0%
COc1ccc2c(c1OC)C[N+]1([O-])CCc3cc4c(cc3C1C2)OCO4 (configuration not stated)	-6.8%	7.7%	-5.2%	?	4.15µM*	-4.7%
N#Cc1ccc[n+](CC(=O)c2ccc(Cl)cc2)c1	-0.1%	-0.5%	-17.7%	-2.8%	7.38µM*	-21.4%
Cc1cc(C)c(S(=O)(=O)c2ccccc2)c(OC(=O)c2c(F)cccc2F)n1	?	4.6%	-13.3%	i	16.2%	-0.4%

From PubChem
